Most compounds without a hit are left out; they make up all but 5.7% or so of the library.
AHR activator – activators of human aryl hydrocarbon receptor; AHR-responsive luciferase reporter cells, luminescence; activation, % at 5 µM; 320,000 tested, 2.5% active; in the data active = activation above about 47%
DAX1 inh-1 – blocks DAX1 repression of SF-1 activated StAR promoter | 370,000 tested, 1.1% active | inhibition, % at 6.8 µM | HEK293T StAR-luciferase reporter, SF-1/DAX-1 repression relief;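 active = inhibition above the mean over all tested compounds plus 3 SD, cut at about 3.6% in these data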;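 note: higher inhibition means more luminescence from relief of DAX-1 repression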
hgDAF12 agonist – agonists of H. glycines DAF-12 nuclear receptor | HEK293 GAL4-hgDAF12 UAS-luciferase reporter, agonist luminescence; normalized to butyrate control | AID 687014 | activation, % at 6.8 µM | 370,000 tested, 1.8% active;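 active = activation above a cutoff set at the mean of all screened compounds plus 3 SD, cut at about 10% in these data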
hcDAF12 agonist – activators of H. contortus DAF-12 nuclear receptor; 370,000 tested, 1.4% active; activation, % at 6.8 µM; HEK293 hcDAF-12 lit1-tk-luc reporter, luminescence; 0% DMSO, 100% Δ7-dafachronic acid; AID 652067;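 active = activation above the mean of all tested compounds plus 3 SD, cut at about 5.5% in these data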
DAX1 inh-2 – NR0B1 (DAX1) inhibition; P51843; HEK293 Gal4-DAX1 luciferase reporter, luminescence; inhibition, % at 6.75 µM; 340,000 tested, 0.99% active; AID 504766;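 active = inhibition above the mean over all tested compounds plus 3 SD, cut at about 4.2% in these data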;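 note: inhibition shows as a rise in luminescence from relieved DAX1 repression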
ssDAF12 agonist – activates DAF-12 receptor from parasite S. stercoralis; HEK293 ssDAF-12/GRIP1 lit1-tk-luc reporter, luminescence; % of 3 µM dafachronic acid response; activation, % at 6.8 µM; 370,000 tested, 1% active; AID 652126;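 active = activation above the mean over all tested compounds plus 3 SD, cut at about 0.9% in these data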
Hits are given with their value; – = inactive; · = not tested or not shown.

SMILES	AHR activator	DAX1 inh-1	hgDAF12 agonist	hcDAF12 agonist	DAX1 inh-2	ssDAF12 agonist
Cn1c(-c2nnn(-c3ccc(F)cc3)n2)cc2ccccc21	69	–	–	12	·	–
Cc1ccc(N=C2NC(=O)/C(=C/c3cccnc3)S2)c(C)c1	–	–	–	–	–	–
CCN(CC(=O)NCc1ccc(Cl)cc1)C(=O)CSCC(=O)Nc1cccc(C)c1	–	–	–	–	–	–
CCCC(=O)Nc1nnc(SCC(=O)Nc2ccc3c(c2)OCO3)s1	–	–	–	–	–	–
O=C(COc1ccc([N+](=O)[O-])cc1)Nc1ccc(C(=O)Nc2ccccc2C(=O)O)cc1	–	–	–	–	–	–
COC(=O)C[C@H]1CC[C@@H]2[C@@H](COc3ccc(NC(=O)Nc4cccc(C)c4)cc3C(=O)N2C)O1	·	–	–	–	·	–
CC(C)(C)c1cc(NCCCn2ccnc2)n2ncc(-c3ccccc3)c2n1	–	–	12	–	·	–
COc1ccccc1NC(=O)c1oc2ccccc2c1NC(=O)c1ccco1	–	–	–	–	–	–
CC(=O)Nc1ccc(OCc2ccc3c(c2)OCO3)cc1	–	–	12.2	–	–	–
Cn1c(Cn2c(=O)sc3ccccc32)nnc1SCC(=O)Nc1ccc2c(c1)OCO2	59	–	–	–	–	–
COc1ccccc1OCCCn1c(=O)oc2ccc(C)cc21	59.7	–	–	–	–	–
Cc1nc2ccc(F)cc2cc1C(=O)NCC1CCCO1 (configuration not stated)	·	–	–	5.8	–	–
O=C(CC(=O)c1ccccc1)Nc1ccc2c(c1)OCCO2	–	–	12	–	–	–
O=C(O)c1ccc2c3c(cccc13)C(=O)N(c1cccc3ccccc13)C2=O	–	–	–	–	4.5	–
Cc1ccc(F)cc1NC(=O)COC(=O)C1CCN(c2ccc(C(F)(F)F)cn2)CC1	–	–	–	–	–	–
Cc1cc(C(=O)Cn2nc(C(=O)O)c3ccccc3c2=O)c(C)n1C1CC1	–	–	–	–	–	–
Cc1cccc(NC(=O)c2ccc(NCCc3ccccc3)c([N+](=O)[O-])c2)c1	–	–	–	–	–	–
COc1ccc(S(=O)(=O)N(C)C)cc1NC(=O)COC(=O)Cn1cnc2ccccc2c1=O	–	–	–	–	–	–
O=C(CSCc1ccccc1)Nc1ccc2c(c1)OCO2	–	3.8	–	–	–	–
CCN1CCN(CC(=O)N/N=C/c2ccc(F)cc2F)CC1	–	–	–	–	–	1.1
c1ccc(-c2noc(-c3cccnc3)n2)cc1	59.0	3.6	–	–	–	–
CCOC(=O)c1cn2nc(Oc3ccc(C(=O)OC)cc3)ccc2n1	–	–	–	–	–	–
O=C(/C(=C(\[O-])c1ccccc1)[n+]1ccc2ccccc2c1)c1ccc([N+](=O)[O-])cc1	–	–	–	–	–	–
Cc1nn(-c2ccccc2)c(N)c1C(O)(CSc1nccn1C)C(F)(F)F (configuration not stated)	–	–	–	–	–	0.9
C/C(=N\NC(=O)c1ccc(C)cc1C)c1ccc2c(c1)OCO2	–	–	–	–	–	1.3
SMILES	AHR activator	DAX1 inh-1	hgDAF12 agonist	hcDAF12 agonist	DAX1 inh-2	ssDAF12 agonist
O=C(NNC(=S)Nc1ccccc1)NNC(=S)Nc1ccccc1	–	–	–	–	–	–
COCCN(Cc1ccc(OC)cc1)c1c(C)nc2ccc(C(=O)Nc3ccc(NC(C)=O)cc3)cn12	·	–	–	–	·	–
O=C(NCCCn1ccnc1)c1ccc(Cl)c(S(=O)(=O)N2CCOCC2)c1	–	–	–	–	–	–
CCOc1ccc(OCc2ccc(C(=O)N3CCOCC3)cc2)cc1	–	–	–	–	–	–
CN(C)S(=O)(=O)c1cccc(COc2ncnc3c(Cl)cc(Cl)cc23)c1	–	–	–	–	–	–
O=C1Nc2cc(C(=O)NCCCN3CCCC3)ccc2S/C1=C/c1ccccc1F	–	–	–	–	–	–
CC(=S)/C=C1\Sc2ccccc2N1C	–	–	–	–	–	–
COC(=O)[C@]12C[C@H](CC(=O)NCCC(C)C)C(=O)N(Cc3ccc4c(c3)OCO4)C1=C[C@H](C(C)(C)C)O[C@@H]2C	·	–	–	–	·	–
Cc1cc(C)nc(Nc2n[nH]c(-c3ccccc3Br)n2)n1	–	–	–	–	–	–
Cc1ccc(NC(=O)c2c(O)c3ccccc3n(C)c2=O)nc1	–	–	–	6.0	–	–
CN(C)c1cccc(-c2nnc(SCCCC#N)o2)c1	–	–	10.9	–	–	–
COc1ccc(-n2ccnc2CN2CCN(C3CCCC3)C(CCO)C2)cc1 (configuration not stated)	–	–	–	–	4.7	–
Cc1cccc(/C(N)=N/OC(=O)c2ccc(Br)o2)c1	71.0	–	–	–	–	–
O=C1NC(Cc2ccc(O)cc2)c2nc3ccc(F)cc3c(=O)n2-c2cc(Cl)ccc21 (configuration not stated)	·	–	–	–	–	–
Cc1ccc(-n2c(C)cc(C(=O)CN3CCCCC3)c2C)cc1	–	–	–	–	–	–
CC(=O)Nc1sc2c(c1C(N)=O)CCC2	–	–	–	–	–	–
COC(=O)c1ccc(CSc2nc3c(c(=O)[nH]2)CCC3)cc1	·	3.7	–	–	·	–
CC(=O)Nc1cccc(NC(=O)Nc2cccc(F)c2)c1	49	–	–	–	–	–
O=C(Nc1cscc1S(=O)(=O)c1ccccc1)c1ccccc1Cl	–	–	–	–	·	–
CC(NC(=O)CCCn1cc([N+](=O)[O-])cn1)c1ccccc1 (configuration not stated)	–	–	–	–	–	–
CCn1c2ccc(C)cc2c2nnc(SCCN3CCCCC3)nc21	–	–	–	–	–	–
O=C(O)c1cc([N+](=O)[O-])ccc1NCc1ccccc1	–	–	–	–	–	–
O=C(c1ccc(Cl)cc1Cl)N1CCc2ccccc21	–	–	–	–	–	–
Cc1ccc(OCC(=O)NC2=NCCS2)cc1	–	–	–	–	4.7	–
Cn1nc(C(F)(F)F)c2cc(C(=O)Nc3ccc(Cl)cc3)sc21	63.5	–	–	–	–	–

Screening data as filed in PubChem.
